Test results from ChEMBL document CHEMBL4296182, “CO-ADD screening of NIH NCI Diversity Set V”.
For part of these data: Potency and affinity values are given separately.

Columns and labels:
Staphylococcus aureus = assay: Antibacterial activity against Staphylococcus aureus MRSA ATCC 43300 (CO-ADD:GP_020); MIC in CAMBH media using NBS plates, by Resazurin F(560/590); type: functional; settings: Concentration 20 uM, ASSAY_TEST Inhibition of Bacterial Growth, detection method Resazurin, Fluorescence (ex560/em590), MEDIA CAMHB, plate type 384well, CORNING #3640, time 18 hr
Acinetobacter baumannii = assay: Antibacterial activity against Acinetobacter baumannii ATCC 19606 (CO-ADD:GN_034); MIC in CAMBH media using NBS plates, by Resazurin F(560/590); type: functional; settings: Concentration 20 uM, ASSAY_TEST Inhibition of Bacterial Growth, detection method Resazurin, Fluorescence (ex560/em590), MEDIA CAMHB, plate type 384well, CORNING #3640, time 18 hr
Escherichia coli = assay: Antibacterial activity against Escherichia coli ATCC 25922 (CO-ADD:GN_001); MIC in CAMBH media using NBS plates, by Resazurin F(560/590); type: functional; settings: Concentration 20 uM, ASSAY_TEST Inhibition of Bacterial Growth, detection method Resazurin, Fluorescence (ex560/em590), MEDIA CAMHB, plate type 384well, CORNING #3640, time 18 hr
Klebsiella pneumoniae = settings: Concentration 20 uM; ASSAY_TEST Inhibition of Bacterial Growth; detection method Absorption (OD600); MEDIA CAMHB; plate type 384well; NBS; CORNING #3640; time 18 hr
Candida albicans = settings: 20 µM
Cryptococcus neoformans = settings: Concentration 20 uM; ASSAY_TEST Inhibition of Fungal Growth; detection method Resazurin; Absorption (OD600-OD570); plate type 384well; NBS; CORNING #3640

SMILES | Inhibition (Staphylococcus aureus) | Inhibition (Acinetobacter baumannii) | Inhibition (Escherichia coli) | Inhibition (Klebsiella pneumoniae) | Inhibition (Candida albicans) | Inhibition (Cryptococcus neoformans)
Sc1nccn1-c1c(Cl)cccc1Cl | 10.46% | 12.03% | 0.7% | 7.58% | 4.08% | -8.98%
C=CCOC(=O)/C=C\C(=O)NC(N)=O | 5.08% | -11.84% | 0.88% | 29.86% | 7.76% | 0.75%
Cc1c(O)ccc2c(O)c(NC(=O)c3ccc4c(c3)CCC(C)(C)O4)c(=O)oc12 [CYCLONOVOBIOCIC ACID] | 10.86% | 10.56% | -1.41% | 4.57% | 4.26% | -3.84%
NC(=O)c1cc2c3ccccc3ccn2c1-c1ccccc1 | 8.37% | -5.02% | 3.37% | 9.25% | 6.45% | -9.75%
CCOC(=O)C1CC(C)=C(C)CC1C(=O)O (stereo unspecified) | -6.63% | 13.31% | 5.04% | 7.81% | 6.96% | -10.63%
Cc1ccn(C)c(=N)c1 | 5.26% | -6.78% | 8.42% | 11.41% | 2.59% | -0.88%
Nc1ccc(C(=O)c2cccs2)cn1 | 33.76% | 0% | 26.4% | 9.25% | 8.82% | -0.14%
CCNc1nn2ccccc2c1/C=C(/C#N)C(=O)OCC | 10.32% | -16.65% | 7.73% | 11.76% | 8.75% | -8.42%
CSc1ccc2c(c1)C(N1CCN(C)CC1)Cc1ccccc1S2.O=C(O)/C=C\C(=O)O (stereo unspecified) | -0.23% | -8.02% | 11.6% | 5.53% | 2.59% | -7.96%
OCc1nnn(-c2ccccc2)c1CO | 11.04% | -9.88% | 7.14% | 22.49% | -4.02% | -6.38%
CCCCCC(=O)C(=O)c1ccc(O)cc1O | 10.4% | 8.8% | -2.2% | 16.02% | 6.66% | -6.56%
c1ccc2c(c1)[nH]c1c3ccccc3sc21 | 12.39% | -1.18% | 0.28% | 11.83% | 5.08% | -2.59%
O=c1[nH]c(=S)c2nc(S)n(-c3ccccc3)c2[nH]1 | 13.04% | 12.41% | 5.84% | 9.43% | 0.52% | -6.47%
NC(=O)Nc1ccc(Nc2ccccc2)cc1 | 15.79% | -8.02% | 5.39% | 5.31% | 0.18% | -3.95%
Clc1ccccc1/C=C/c1ccnc2ccccc12 | 12.2% | 3.17% | 1.57% | 12.59% | 30.4% | -3.47%
O=C(Nc1ccc(Oc2ccc(NC(=O)Nc3ccccc3Cl)cc2)cc1)Nc1ccccc1Cl | 19.6% | -10.42% | 14.43% | 12.03% | 16% | 6.13%
N#Cc1ncc(Cl)c2ccccc12 | -8.29% | -4.37% | -2.85% | 7.91% | 0.23% | -7.62%
Cc1nc([C@H]2CC[C@H]3[C@@H]4CCC5=CC(=O)CC[C@]5(C)[C@H]4CC[C@]23C)cs1 | 4.31% | 15.21% | 6.81% | 9.22% | 2.4% | -7.32%
CCCCC(=O)N1CCCC(C)C1 (stereo unspecified) | 12.48% | -11.97% | 4.56% | -3.93% | 4.76% | -4.37%
COc1ccc(C2=NC(=O)NC2c2ccc(OC)cc2)cc1 (stereo unspecified) | 6.62% | 10.45% | -0.66% | 17.66% | 6.15% | -4.19%
Nc1nc2cc([N+](=O)[O-])ccc2[nH]1 | 15.13% | -11.46% | 3.91% | 4.78% | 0.21% | -13.6%
Cc1n[nH]c2nc(N)nn2c1=O | -4.36% | -0.91% | 10.78% | -2.02% | -3.85% | -10.19%
OC(COc1cccc2ccccc12)CN1CCN(c2ccccc2Cl)CC1 (stereo unspecified) | -4.97% | 8.91% | -13.55% | 3.22% | 3.81% | -4.59%

SMILES | Inhibition (Staphylococcus aureus) | Inhibition (Acinetobacter baumannii) | Inhibition (Escherichia coli) | Inhibition (Klebsiella pneumoniae) | Inhibition (Candida albicans) | Inhibition (Cryptococcus neoformans)
Nc1ccc(/N=N/c2ccc(O)cc2)c(N)n1 | -3.88% | -10.7% | 0% | 0.93% | 0.86% | -14.36%
c1cc2c3c(cccc3c1)NC1(CCC3(CC1)Nc1cccc4cccc(c14)N3)N2 | 1.15% | 7% | 12.93% | 19.89% | 2.38% | -5.58%
N#C/C(=C\c1c[nH]c2ccccc12)C(N)=O | 13.33% | 12.56% | 0.03% | 10.43% | 4.53% | -10.69%
C=CCOc1ccc(S(C)(=O)=O)cc1 | -0.52% | -11.44% | 7.79% | 4.92% | 1.73% | -10.45%
CC1=C(O)C(=O)C(c2c(C)cc(C)c(Br)c2C)=C(O)C1=O | 15.91% | 1.25% | 4.64% | 20.53% | 19.7% | -3.3%
Cc1cnc2cc(Cl)ccc2c1SCC(=O)O | 2.5% | 10.23% | 1.72% | 11.14% | 11.6% | -9.96%
CCOC(=O)c1cc[nH]c1CC(=O)NC | 7.18% | 12.41% | -1.94% | 10.9% | 1.71% | -10.3%
c1cc(-n2nnc3cnccc32)ccn1 | 13.16% | -18.41% | 12.03% | -0.91% | -1.34% | -8.76%
Nc1nc(SCc2ccccc2)sc1C(=O)N1CCCCC1 | 18.6% | 4.73% | 3.88% | 21.18% | 8.19% | -7.01%
O=C(Nc1cccc2ccccc12)c1cc2c(cc1Br)OCO2 | 5.22% | 3.29% | 17.42% | 10.46% | 2.94% | -19.33%
O=C(O)CCNC1CCCCC1 | 7.12% | -7.34% | 6.52% | 12.82% | 3.1% | -1.65%
O=C(/C=C/c1ccccc1)CC(c1ccccc1)N1CCOCC1 (stereo unspecified) | 13.93% | 0.36% | -4.09% | 21.53% | 12.7% | -9.56%
CC(C)N(Cc1ccccc1)S(=O)(=O)c1nc(C(C)(C)C)n[nH]1 | 14.24% | 7.66% | 0.73% | 17.58% | 0.76% | -4.79%
O=C1C2C3C=CC(CC3)C2S(=O)(=O)C2C3C=CC(CC3)C12 (stereo unspecified) | 13.49% | 12.35% | 8.07% | 7.08% | 3.05% | -7.34%
Cc1nnsc1C(=O)NCc1c(F)cccc1Cl | -1.87% | -1.01% | -7.07% | 6.44% | -0.57% | -9.18%
Cc1ccc(NC(=O)N2CCN(C)CC2)cc1NC(=O)N1CCN(C)CC1 | 2.62% | 1.03% | -22.66% | 4.06% | 0.95% | 29.46%
COC(=O)CC1(C(=O)OC)Nc2cc(Cl)c(Cl)cc2S(=O)(=O)N1O (stereo unspecified) | 8.27% | 11.98% | 7.08% | 10.44% | 3.58% | 3.59%
CC1=CC(=O)Nc2cncnc2N1 | 4.06% | -8.47% | 8.98% | 13.83% | 0.16% | 0.91%
C#Cc1cccc(NC(=O)c2ccc(Cl)cc2Cl)c1 | 1.84% | -16.25% | 7.38% | 6.81% | 7.69% | -7.06%
C(=C\c1ccc(/C=C/c2ccccc2)nn1)/c1ccccc1 | 12.1% | 11.6% | 2.44% | 18.32% | 0.82% | -5.49%
CCOCc1cc(O)nc(SC)n1 | 12.32% | -13.24% | 14.73% | 11.3% | -0.55% | -4.91%
COc1ccc2nc3cc(Cl)ccc3c(Nc3cc(C(C)C)c(O)cc3C)c2c1 | 18.28% | -16.67% | 18.01% | 9.53% | -0.84% | -12.42%
CC1=C(C(N)=O)S(=O)(=O)c2ccccc21 | 7.64% | -12.26% | 14.02% | 8.77% | 2.88% | -16.62%
